JMJD2A Tudor: blocks the human JMJD2A Tudor domain | actives 4.4% (n = 390,000) | AlphaScreen JMJD2A-Tudor / H3K4me3 peptide binding | Potency, µM (titrated, usually from 114 µM), for the others: at the highest dose activity change, negative = inhibition, hits mostly inhibitors | O75164; further: potency means the concentration at half of the fitted maximal effect; on the % scale 0 is the no-effect control and ±100 the full control effect; nearly all actives have a fitted effect of over 50% in size
Target sequence (O75164 whole entry, looked up, the tested form may be a part): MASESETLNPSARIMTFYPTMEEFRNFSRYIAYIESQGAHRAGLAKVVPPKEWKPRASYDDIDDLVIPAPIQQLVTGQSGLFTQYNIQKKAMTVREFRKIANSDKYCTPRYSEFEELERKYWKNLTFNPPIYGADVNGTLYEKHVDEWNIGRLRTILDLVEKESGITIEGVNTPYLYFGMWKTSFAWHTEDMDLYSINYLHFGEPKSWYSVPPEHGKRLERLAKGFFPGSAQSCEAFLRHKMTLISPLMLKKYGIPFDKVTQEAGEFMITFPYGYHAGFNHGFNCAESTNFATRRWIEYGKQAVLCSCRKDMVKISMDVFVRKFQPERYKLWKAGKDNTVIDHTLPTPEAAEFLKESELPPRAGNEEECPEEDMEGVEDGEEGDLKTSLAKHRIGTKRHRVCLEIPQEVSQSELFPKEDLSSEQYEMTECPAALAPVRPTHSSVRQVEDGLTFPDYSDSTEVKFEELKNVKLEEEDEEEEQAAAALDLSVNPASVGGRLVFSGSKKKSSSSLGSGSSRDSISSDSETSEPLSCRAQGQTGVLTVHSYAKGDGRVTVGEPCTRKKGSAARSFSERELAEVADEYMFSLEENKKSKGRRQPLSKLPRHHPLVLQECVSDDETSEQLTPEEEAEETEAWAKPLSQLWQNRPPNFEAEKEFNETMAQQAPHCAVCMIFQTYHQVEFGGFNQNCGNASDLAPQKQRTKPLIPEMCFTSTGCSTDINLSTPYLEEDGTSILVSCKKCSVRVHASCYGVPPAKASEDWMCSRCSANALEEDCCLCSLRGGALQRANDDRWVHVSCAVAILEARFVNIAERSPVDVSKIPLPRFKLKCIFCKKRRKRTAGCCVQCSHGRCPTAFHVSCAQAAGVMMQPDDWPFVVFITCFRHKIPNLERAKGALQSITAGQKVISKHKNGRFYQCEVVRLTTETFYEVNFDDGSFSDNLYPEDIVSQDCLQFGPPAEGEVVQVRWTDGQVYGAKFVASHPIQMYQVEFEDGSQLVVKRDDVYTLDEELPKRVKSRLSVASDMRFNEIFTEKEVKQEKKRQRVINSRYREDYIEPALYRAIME
HP1b chromo inh: inhibitors of HP1-beta chromodomain binding to methylated histone tails; P83916; AlphaScreen HP1-beta / biotin-H3K9me3 peptide binding; Potency, µM (titrated, usually from 114 µM), without a hit: at the top dose activity change, negative = inhibition, actives largely listed as inhibitors; actives 0.56% (n = 390,000); further: potency means the concentration at half of the fitted maximal effect; nearly all actives have a fitted effect of over 70% in size
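AlphaScreen: HP1-beta (50 nM) preformed 30 min with biotin-H3(1-18)K9me3 peptide (50 nM) in PBS pH 7.4, 0.01% Tween-20. Compound added for 30 min at RT, then streptavidin donor/nickel chelate acceptor beads (10 ug/mL) for 30 min.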
KDM4E inh: JMJD2E (human) inhibition | AID 2147 | Potency, µM (highest dose often 57.1 µM), for inactives: at the highest dose activity change, negative = inhibition, usual class: inhibitors | B2RXH2 | actives 1.6% (n = 230,000) | JMJD2E catalytic domain, FDH-coupled NADH fluorescence (FDH is formaldehyde dehydrogenase); active means well fitted inhibition curve with a large enough effect, not every such curve was filed as active; inconclusive means small, poorly fitted or top-dose-only effect, or another doubt; inactive means no such curve, though single readings can be large or run the other way;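 further: potency means the concentration at half of the fitted maximal effect; 0% = wells with enzyme and -100% = buffer wells without enzyme; nearly all actives have a fitted effect of over 50% in size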
BAZ2B inh: blocks human BAZ2B. AlphaScreen BAZ2B-H3K14Ac peptide displacement. Q9UIF8. actives 4.4% (n = 360,000). Potency, µM (highest dose often 114 µM), without a hit: at the highest dose activity change, negative = inhibition, hits mostly inhibitors; further: potency means the concentration at half of the fitted maximal effect; on the % scale 0 is the no-effect control and ±100 the full control effect; nearly all actives have a fitted effect of over 60% in size
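AlphaScreen luminescence quantifies BAZ2B engagement of H3K14Ac peptide; the protein and biotinylated peptide are both at 50 nM final, buffer PBS pH 7.4 with 0.01% Tween-20, all steps at room temperature.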
PI5P4Ka inh: blocks human PI5P4K alpha kinase activity; AID 652105; max response, %; PI5P4Kalpha enzyme, ADP-Glo luminescence, 60 min; active compounds read low; actives 1.2% (n = 330,000); active means max response of -50% or lower; inconclusive means between -30% and -50%; inactive means -30% or higher; further: value at the top dose of about 77 µM; on the % scale 0 is the no-effect control and ±100 the full control effect
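Enzyme plus substrate dispensed, test compounds pinned in, then ATP (5 microM final) added. After 60 min at RT, ADP-Glo reagent 1 for 45 min and reagent 2 for 30 min preceded luminescence imaging.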
L3MBTL1 inh: blocks human L3MBTL1; AlphaScreen L3MBTL1–H3K9me1 peptide binding; Potency, µM (doses to about 57.1 µM), without a hit: at the top dose activity, negative = inhibition, usual class: inhibitors; actives 0.66% (n = 230,000); further: potency means the concentration at half of the fitted maximal effect; on the % scale 0 is the no-effect control and ±100 the full control effect; nearly all actives have a fitted effect of over 60% in size
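Displacement of a biotinylated histone H3(1-15) peptide monomethylated at Lys9 (75 nM) from L3MBTL1 (50 nM) was measured by AlphaScreen after a 30 min room-temperature compound incubation; cefsulodin titration served as intraplate control.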
* marks the source's active call; other numbers are inactive results; [ ] = dose if it differs, or a comment. The list is not random: actives were taken first. Their share in the collection is about 5.7%. Unless noted, the call rests on the fitted dose curve; in most records, active means well fitted inhibition curve with a large enough effect; inconclusive means small, poorly fitted or top-dose-only effect; inactive means no such curve, though single readings can be large or run the other way.

`Cc1sc2nc(SCC(=O)Nc3ccc(Cl)c(C(=O)O)c3)[nH]c(=O)c2c1C` gave JMJD2A Tudor -19%, HP1b chromo inh 20%[57 µM] and PI5P4Ka inh -5.
For COc1ccc(/C=N/Nc2nc(C)cc(=O)[nH]2)cc1OC the results were JMJD2A Tudor 25µM*, HP1b chromo inh 33%, BAZ2B inh -25%, PI5P4Ka inh 2 and L3MBTL1 inh -1%.
CCOC(=O)C1=C(C)N=c2s/c(=C\c3ccc(C(=O)O)cc3)c(=O)n2C1c1ccc(OC)cc1OC (stereo unspecified) was read as JMJD2A Tudor -35%, HP1b chromo inh 6% and PI5P4Ka inh -5.
CCCOc1ccc(CNCCCOCC)cc1OC was read as JMJD2A Tudor 0.79µM*, HP1b chromo inh inconclusive, KDM4E inh inconclusive, BAZ2B inh -36% and PI5P4Ka inh -6.
O=[N+]([O-])c1cccc(-c2ccc(C(=S)N3CCN(c4ccc(F)cc4)CC3)o2)c1 was read as JMJD2A Tudor inconclusive, HP1b chromo inh inconclusive, KDM4E inh 5%, BAZ2B inh 35µM*, PI5P4Ka inh -21 and L3MBTL1 inh -29%.
Screening O=C(Nc1ccccc1)c1nc[nH]c1C(=O)NCc1ccccc1 returned JMJD2A Tudor -26%, HP1b chromo inh 52%, BAZ2B inh -9%, PI5P4Ka inh 5 and L3MBTL1 inh -2%.
For N#CN1CCC(N[S+](=O)([O-])c2cccc(F)c2)CC1 the results were JMJD2A Tudor -1%.
Screening O=C(NNS(=O)(=O)c1ccc2ccccc2c1)c1cccnc1 returned JMJD2A Tudor 7.9µM*, HP1b chromo inh 10%, KDM4E inh 14%, BAZ2B inh 0%, PI5P4Ka inh -5 and L3MBTL1 inh -3%.
For COc1ccc(OC(=O)Nc2ccccc2)cc1 the results were JMJD2A Tudor 0%, HP1b chromo inh 18%, KDM4E inh -2% and BAZ2B inh 7%.
COc1cccc(CN(C(=O)c2oc3ccc(Br)cc3c2C)C2CCS(=O)(=O)C2)c1 (stereo unspecified) was read as JMJD2A Tudor -18%, HP1b chromo inh 17% and BAZ2B inh -11%.
Screening CCOc1ccccc1NC(=O)c1c2c(nc3ccccc13)C(=O)N(C1CCCCC1)C2 returned JMJD2A Tudor -33%, HP1b chromo inh 19% and BAZ2B inh -32%.
`CC(C)(C)c1ccc(OCCn2ccccc2=O)cc1` gave JMJD2A Tudor 3.5µM*, HP1b chromo inh 17%, KDM4E inh -2%, BAZ2B inh 3%, PI5P4Ka inh 0 and L3MBTL1 inh 5%.
For CN(C)CCNC(=O)c1cccc2ccc(-c3ccc(-c4ccccc4)cc3)nc12 the results were JMJD2A Tudor 56µM*, HP1b chromo inh -13% and PI5P4Ka inh inconclusive.
`CCc1nc2ccccc2c(=O)n1NC(=O)c1c(O)c2ccccc2[nH]c1=O` gave JMJD2A Tudor 79µM*, HP1b chromo inh -1%, KDM4E inh inconclusive, BAZ2B inh inconclusive, PI5P4Ka inh -6 and L3MBTL1 inh 40%.
Screening Cn1c(=O)oc2cc(S(=O)(=O)CCC(=O)Nc3ccccc3)ccc21 returned JMJD2A Tudor -7%, HP1b chromo inh 17%, BAZ2B inh -2% and PI5P4Ka inh 8.
For O=C1C=C(NCc2ccc(Cl)cc2)CC(c2ccco2)C1 (stereo unspecified) the results were JMJD2A Tudor inconclusive, HP1b chromo inh inconclusive, KDM4E inh -5%, BAZ2B inh 50µM*, PI5P4Ka inh inconclusive and L3MBTL1 inh -13%.
`COc1ccc(N=Nc2c(N)nn(C)c2N)cc1` gave JMJD2A Tudor inconclusive, HP1b chromo inh 79µM* and PI5P4Ka inh -3.
For NNC(=O)c1nc[nH]c1C(=O)Nc1ccccc1 the results were JMJD2A Tudor inconclusive, HP1b chromo inh 49%, BAZ2B inh 1.3µM*, PI5P4Ka inh -1 and L3MBTL1 inh -2%.
`Cc1ccc(S(=O)(=O)N2CCN(C(=O)C3CCN(C(=O)c4ccc(F)cc4)CC3)CC2)c(C)c1` gave JMJD2A Tudor 18µM*, HP1b chromo inh 10%, BAZ2B inh 11%, PI5P4Ka inh 7 and L3MBTL1 inh -3%.
For O=C1C(Cl)=C(Nc2ccc3cn[nH]c3c2)C(=O)c2ccccc21 the results were JMJD2A Tudor 14µM*, HP1b chromo inh 16µM*, KDM4E inh 10µM*, BAZ2B inh 8.9µM* and PI5P4Ka inh -87*.
C#CCOCCOCCOCCNc1nc(N2CCN(C(=O)CCCCCCCCCCNC(=O)Cn3cc(CCCCCN)nn3)CC2)nc(N2CCN(C(=O)CCCCCCCCCCNC(=O)[C@@H](CCSC)n3cc(CCO)nn3)CC2)n1 was read as JMJD2A Tudor 79µM*, HP1b chromo inh inconclusive, BAZ2B inh inconclusive, PI5P4Ka inh inconclusive and L3MBTL1 inh 1%.
O=C(Nc1ccc(Cl)cc1)c1nc[nH]c1C(=O)Nc1ccccc1F was read as PI5P4Ka inh 4.
For COc1ccc(NC(=O)C(OC(=O)CNC(=O)c2ccccc2)c2ccccc2)cc1Cl (stereo unspecified) the results were JMJD2A Tudor -23%.
CC(=O)c1ccc(N2CCN(c3ccc(C(N)=O)cc3[N+](=O)[O-])CC2)cc1 was read as JMJD2A Tudor -23%, HP1b chromo inh 25%, KDM4E inh -1%, BAZ2B inh -37%, PI5P4Ka inh 0 and L3MBTL1 inh 1%.
Screening COc1ccc(/C(C)=N/N2CCCCC2)c(O)c1 returned JMJD2A Tudor 14%, HP1b chromo inh 40%, BAZ2B inh 2% and PI5P4Ka inh -8.
`O=C1Cc2cc(S(=O)(=O)N3CCN(c4ccc(Cl)cc4)CC3)ccc2N1` gave JMJD2A Tudor -34%[229 µM].
`O=C(c1cccc(OC2CCN(C3CCCC3)CC2)c1)N1CCCCCCC1` gave JMJD2A Tudor -2%, HP1b chromo inh 38%, KDM4E inh -3%, BAZ2B inh -8%, PI5P4Ka inh 1 and L3MBTL1 inh -1%.
`COc1ccc(NC(=O)CN(C)C(=O)Cc2ccc(-c3ccccc3)cc2)cc1` gave JMJD2A Tudor 100µM*, HP1b chromo inh 21%, BAZ2B inh 6%, PI5P4Ka inh -27 and L3MBTL1 inh -4%.
For COc1cccc(/C=N/NC(=O)c2c(C)nc3ccc(Br)cn23)c1O the results were JMJD2A Tudor 35µM*, HP1b chromo inh 2%, KDM4E inh inconclusive, BAZ2B inh 7.9µM* and PI5P4Ka inh 4.

High-throughput results: PubChem BioAssay, National Center for Advancing Translational Sciences (NCATS)
